Source: PubChem BioAssay AID1159580 (chemical genetic matrix, 2015)
Hit rate of the full screen: of about 5,500 compounds, about 2,000 (36%) were called active. Inconclusive results (about 18%) are left out. Rule as the data show it: active = normalized growth mostly below about 0.91 (no sharp cut-off); inconclusive = no clear call, values can overlap the other calls; inactive = mostly above about 0.92. Some of the results follow.

Assay: chemical genetic growth profiling, strain panel (AID 1159580);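 also: tested at 20 µM; growth read once vehicle control cultures reached saturation at 30 °C; 1 = growth at the plate median or of vehicle wells; lower values mean less growth of the strain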
Conditions: growth OD

Measured: normalized growth

C=C[C@@]1(C)CC(=O)[C@@]2(O)[C@](C)(O1)[C@@H](OC(C)=O)[C@@H](O)C1C(C)(C)CC[C@H](O)[C@@]12C (some centres not stated)
inactive: S. cerevisiae deletion strains, locus YJR075W, strain HOC1, stronger effect = lower value 0.997 | S. cerevisiae deletion strains, locus YKL009W, strain mrt4, stronger effect = lower value 0.964 | S. cerevisiae deletion strains, locus YKL068W, stronger effect = lower value 0.992 | S. cerevisiae deletion strains, locus YKL085W, strain MDH1 (second series), stronger effect = lower value 0.966 | S. cerevisiae deletion strains, locus YKL085W, strain MDH1, stronger effect = lower value 0.966 | S. cerevisiae deletion strains, locus YKL160W, strain elf1, stronger effect = lower value 0.963 | S. cerevisiae deletion strains, locus YKL190W, strain CNB1, stronger effect = lower value 0.99 | S. cerevisiae deletion strains, locus YKR001C, strain vps1, stronger effect = lower value 0.984 | S. cerevisiae deletion strains, locus YKR026C, strain gcn3, stronger effect = lower value 0.997 | S. cerevisiae deletion strains, locus YKR091W, strain srl3, stronger effect = lower value 0.971 | S. cerevisiae deletion strains, locus YLL001W, strain dnm1, stronger effect = lower value 1.02 | S. cerevisiae deletion strains, locus YLL026W, stronger effect = lower value 0.964 | S. cerevisiae deletion strains, locus YLL041C, strain sdh2, stronger effect = lower value 0.969 | S. cerevisiae deletion strains, locus YLR027C, strain aat2, stronger effect = lower value 0.98 | S. cerevisiae deletion strains, locus YLR039C, strain RIC1, stronger effect = lower value 0.939 | S. cerevisiae deletion strains, locus YLR058C, strain SHM2, stronger effect = lower value 0.982 | S. cerevisiae deletion strains, locus YLR102C, strain apc9, stronger effect = lower value 0.974 | S. cerevisiae deletion strains, locus YLR113W, strain HOG1, stronger effect = lower value 0.955 | S. cerevisiae deletion strains, locus YLR221C, strain rsa3, stronger effect = lower value 1.03 | S. cerevisiae deletion strains, locus YLR258W, strain gsy2, stronger effect = lower value 0.965 | S. cerevisiae deletion strains, locus YLR262C, strain YPT6 (second series), stronger effect = lower value 0.968 | S. cerevisiae deletion strains, locus YLR262C, strain YPT6, stronger effect = lower value 0.894 | S. cerevisiae deletion strains, locus YLR268W, strain sec22, stronger effect = lower value 1.07 | S. cerevisiae deletion strains, locus YLR320W, strain mms22, stronger effect = lower value 1.01 | S. cerevisiae deletion strains, locus YLR330W, strain CHS5, stronger effect = lower value 0.989 | S. cerevisiae deletion strains, locus YLR342W, strain FKS1 (second series), stronger effect = lower value 0.987 | S. cerevisiae deletion strains, locus YLR342W, strain FKS1, stronger effect = lower value 0.991 | S. cerevisiae deletion strains, locus YLR357W, strain rsc2, stronger effect = lower value 0.987 | S. cerevisiae deletion strains, locus YLR370C, strain arc18, stronger effect = lower value 0.978 | S. cerevisiae deletion strains, locus YLR371W, strain rom2, stronger effect = lower value 0.968 | S. cerevisiae deletion strains, locus YLR384C, strain iki3, stronger effect = lower value 0.993 | S. cerevisiae deletion strains, locus YLR418C, strain cdc73, stronger effect = lower value 0.99 | S. cerevisiae deletion strains, locus YML016C, strain PPZ1, stronger effect = lower value 0.991 | S. cerevisiae deletion strains, locus YML032C, strain rad52, stronger effect = lower value 1.01 | S. cerevisiae deletion strains, locus YML120C, strain ndi1, stronger effect = lower value 0.989 | S. cerevisiae deletion strains, locus YML124C, strain tub3, stronger effect = lower value 0.983 | S. cerevisiae deletion strains, locus YMR058W, strain fet3, stronger effect = lower value 0.982 | S. cerevisiae deletion strains, locus YMR078C, strain ctf18, stronger effect = lower value 0.985 | S. cerevisiae deletion strains, locus YMR125W, strain sto1, stronger effect = lower value 0.974 | S. cerevisiae deletion strains, locus YMR129W, stronger effect = lower value 0.965 | S. cerevisiae deletion strains, locus YMR205C, strain PFK2, stronger effect = lower value 0.998 | S. cerevisiae deletion strains, locus YMR223W, strain ubp8, stronger effect = lower value 0.98 | S. cerevisiae deletion strains, locus YMR231W, strain pep5, stronger effect = lower value 0.992 | S. cerevisiae deletion strains, locus YMR263W, strain SAP30, stronger effect = lower value 0.992 | S. cerevisiae deletion strains, locus YMR307W, strain GAS1, stronger effect = lower value 1 | S. cerevisiae deletion strains, locus YNL067W, strain RPL9B, stronger effect = lower value 1.01 | S. cerevisiae deletion strains, locus YNL071W, strain lat1, stronger effect = lower value 0.988 | S. cerevisiae deletion strains, locus YNL128W, strain TEP1, stronger effect = lower value 0.965 | S. cerevisiae deletion strains, locus YNL153C, strain GIM3, stronger effect = lower value 1.01 | S. cerevisiae deletion strains, locus YNL183C, strain NPR1, stronger effect = lower value 0.933 | S. cerevisiae deletion strains, locus YNL209W, strain ssb2, stronger effect = lower value 0.992 | S. cerevisiae deletion strains, locus YNL233W, strain BNI4, stronger effect = lower value 1.01 | S. cerevisiae deletion strains, locus YNL248C, strain rpa49, stronger effect = lower value 0.919 | S. cerevisiae deletion strains, locus YNL250W, strain rad50, stronger effect = lower value 0.972 | S. cerevisiae deletion strains, locus YNL271C, strain bni1, stronger effect = lower value 0.987 | S. cerevisiae deletion strains, locus YNL298W, strain CLA4, stronger effect = lower value 0.959 | S. cerevisiae deletion strains, locus YNL307C, strain MCK1, stronger effect = lower value 0.996 | S. cerevisiae deletion strains, locus YNL322C, strain KRE1 (second series), stronger effect = lower value 0.939 | S. cerevisiae deletion strains, locus YNL322C, strain KRE1, stronger effect = lower value 0.994 | S. cerevisiae deletion strains, locus YNR049C, strain mso1, stronger effect = lower value 0.959 | S. cerevisiae deletion strains, locus YNR052C, strain pop2, stronger effect = lower value 0.984 | S. cerevisiae deletion strains, locus YOL006C, strain TOP1, stronger effect = lower value 0.997 | S. cerevisiae deletion strains, locus YOL012C, strain htz1 1.15 | S. cerevisiae deletion strains, locus YOL147C, strain pex11, stronger effect = lower value 0.999 | S. cerevisiae deletion strains, locus YOR001W, strain rrp6, stronger effect = lower value 1.03 | S. cerevisiae deletion strains, locus YOR061W, strain CKA2, stronger effect = lower value 0.972 | S. cerevisiae deletion strains, locus YOR069W, strain VPS5, stronger effect = lower value 0.993 | S. cerevisiae deletion strains, locus YOR070C, strain gyp1, stronger effect = lower value 0.986 | S. cerevisiae deletion strains, locus YOR080W, strain dia2, stronger effect = lower value 0.973 | S. cerevisiae deletion strains, locus YOR083W, strain WHI5, stronger effect = lower value 0.92 | S. cerevisiae deletion strains, locus YOR106W, strain vam3, stronger effect = lower value 0.919 | S. cerevisiae deletion strains, locus YOR136W, strain idh2, stronger effect = lower value 0.978 | S. cerevisiae deletion strains, locus YOR144C, strain elg1, stronger effect = lower value 0.991 | S. cerevisiae deletion strains, locus YOR184W, strain ser1, stronger effect = lower value 0.978 | S. cerevisiae deletion strains, locus YOR231W, strain MKK1, stronger effect = lower value 0.966 | S. cerevisiae deletion strains, locus YOR265W, strain rbl2, stronger effect = lower value 0.988 | S. cerevisiae deletion strains, locus YOR270C, strain vph1, stronger effect = lower value 0.94 | S. cerevisiae deletion strains, locus YOR290C, strain snf2, stronger effect = lower value 0.955 | S. cerevisiae deletion strains, locus YOR316C, strain cot1, stronger effect = lower value 0.984 | S. cerevisiae deletion strains, locus YPL051W, strain arl3, stronger effect = lower value 0.97 | S. cerevisiae deletion strains, locus YPL055C, strain LGE1, stronger effect = lower value 0.998 | S. cerevisiae deletion strains, locus YPL078C, strain atp4, stronger effect = lower value 0.955 | S. cerevisiae deletion strains, locus YPL106C, strain sse1, stronger effect = lower value 0.955 | S. cerevisiae deletion strains, locus YPL240C, strain hsp82, stronger effect = lower value 0.987 | S. cerevisiae deletion strains, locus YPL241C, strain CIN2, stronger effect = lower value 0.989 | S. cerevisiae deletion strains, locus YPL256C, strain CLN2, stronger effect = lower value 0.973 | S. cerevisiae deletion strains, locus YPR119W, strain clb2, stronger effect = lower value 0.978 | S. cerevisiae deletion strains, locus YPR141C, strain kar3, stronger effect = lower value 0.975 | S. cerevisiae deletion strains, locus YPR163C, strain tif3, stronger effect = lower value 0.993 | S. cerevisiae deletion strains, locus YPR167C, strain met16, stronger effect = lower value 0.986 | S. cerevisiae deletion strains, strain wtn01, stronger effect = lower value 0.997 | S. cerevisiae strains, strain wild type, stronger effect = lower value 0.984
